Assay outcomes from PubChem.
The list is not random: actives were taken first. Their share in the collection is about 1.2%.
GLA spleen mod: qHTS Assay for Inhibitors and Activators of Human alpha-Galactosidase From Spleen Homogenate | Alpha-galactosidase A (Homo sapiens), P06280 | human spleen homogenate, 4MU-alpha-Gal fluorescence, 40 min | Potency, µM (highest dose often 80 µM), without a hit: at the highest dose activity change, negative = inhibition, actives largely listed as inhibitors | 240,000 tested, 0.008% active;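 note: potency is the fitted concentration of half-maximal effect; 0% = enzyme with vehicle and -100% = no enzyme basal signal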
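Fluorogenic readout (Ex 365/Em 440 nm) of 4-methylumbelliferone released from 1 mM 4-MU-alpha-galactoside by spleen homogenate, 40 min at 37C, pH 5.0. Data normalized to no-enzyme and enzyme controls; Hill-equation AC50 from compound titrations.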
GLA inh pH 4.5: qHTS Assay for Inhibitors of Human alpha-Galactosidase at pH 4.5. Alpha-galactosidase A (Homo sapiens), P06280. AID 1467, 2008. 230,000 tested, under 10 active. purified enzyme, 4-MU-alpha-Gal fluorescence, pH 4.5. activity change, negative = inhibition, % at 105 µM;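 note: 0% = full activity with enzyme and -100% = basal without enzyme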
PKM2 act: qHTS Assay for Activators of Human Muscle isoform 2 Pyruvate Kinase. Pyruvate kinase PKM (Homo sapiens), P14618. purified PKM2, Kinase-Glo ATP luminescence, activation; response scale: 0% is enzyme alone, no compound. Potency, µM (doses to about 57.5 µM), without a hit: at the highest dose activation, usual class: activators. 260,000 tested, 0.34% active. AID 1631, 2009; note: potency is the fitted concentration of half-maximal effect; % is set by controls: 0 for no effect and ±100 for the full control effect; nearly all actives have a fitted effect of over 55% in size
Target sequence (P14618 whole entry, looked up, canonical isoform): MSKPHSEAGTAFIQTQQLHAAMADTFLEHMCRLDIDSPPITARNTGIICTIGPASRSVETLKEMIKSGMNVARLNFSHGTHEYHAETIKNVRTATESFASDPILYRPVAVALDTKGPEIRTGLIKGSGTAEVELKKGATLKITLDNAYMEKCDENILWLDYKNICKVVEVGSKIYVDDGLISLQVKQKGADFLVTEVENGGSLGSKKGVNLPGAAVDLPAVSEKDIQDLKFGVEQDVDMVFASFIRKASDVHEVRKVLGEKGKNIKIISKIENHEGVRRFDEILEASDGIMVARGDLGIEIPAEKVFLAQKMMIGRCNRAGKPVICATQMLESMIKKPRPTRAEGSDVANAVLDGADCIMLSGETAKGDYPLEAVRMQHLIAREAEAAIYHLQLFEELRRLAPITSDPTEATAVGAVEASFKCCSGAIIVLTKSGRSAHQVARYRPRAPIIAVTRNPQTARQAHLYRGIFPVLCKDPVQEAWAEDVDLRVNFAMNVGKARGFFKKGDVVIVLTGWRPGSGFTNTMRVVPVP
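Purified hPK-M2 (>95%) run at intermediate activity with 0.1 mM ADP and 0.5 mM PEP in 50 mM imidazole pH 7.2, KCl, MgCl2; 1 h room temperature. ATP formed read by Kinase-Glo luminescence; normalized to uninhibited and no-enzyme controls.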
HTT cytoprotect: qHTS Multiplex Assay to Identify Dual Action Probes in a Cell Model of Huntington: Cytoprotection (ATP); AID 1471, 2008; PC12 HTT-Q103 induced, cytoprotection, ATP luminescence, 40 h; 230,000 tested, 0.14% active; Potency, µM (series often up to 56.4 µM), for inactives: cytoprotection (ATP increase), hits mostly activators; note: potency is the fitted concentration of half-maximal effect; % of control where 0% means no effect; nearly all actives have a fitted effect of over 45% in size
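Huntington model: PC12 line, ecdysone-inducible HTTQ103 exon1–GFP, tebufenozide 100 nM. Test articles in a dose series. Endpoint luminescence from cellular ATP.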
HttQ103 aggreg: qHTS Multiplex Assay to Identify Dual Action Probes in a Cell Model of Huntington: Aggregate Formation (GFP) | PC12 HttQ103-GFP aggregates, Acumen cytometry, 40 h | Potency, µM (series often up to 46.1 µM), inactives show at the top dose activity change, negative = inhibition, actives largely listed as inhibitors | 220,000 tested, 1.1% active; note: potency is the fitted concentration of half-maximal effect; % is set by controls: 0 for no effect and ±100 for the full control effect; nearly all actives have a fitted effect of over 60% in size
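PC12 cells with ecdysone-inducible HTT exon1 Q103-GFP, induced by 100 nM tebufenozide, given compounds in a concentration series. GFP aggregates (1–25 um, 6 SD above background) counted in lysates by laser-scanning cytometry, 488 nm excitation.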
An asterisk follows results filed as active; ? = inconclusive; / = no result shown; ! = not active in a repeat; [ ] = remark or other dose. Calls come from the whole dose curve; as a rule, active = well fitted curve in the direction sought with a large enough effect; inconclusive = small, poorly fitted or top-dose-only effect, or another doubt; inactive = no such curve, though single readings can be large; an effect the other way counts as inactive or inconclusive.

SMILES	GLA spleen mod	GLA inh pH 4.5	PKM2 act	HTT cytoprotect	HttQ103 aggreg
Brc1cc(Br)c2ncnc(N3CCCCC3)c2c1	1%	1	-1%	-8%[0.074 µM]	11µM*
C=CC[n+]1c(-c2ccccc2)csc1NC(C)(C)C	-7%	-8	-3%	18%[10 µM]	-10%
COc1cccc(-c2nc(N3CCCC3)c3ccccc3n2)c1O	8%	-6	-5%	-25%[10 µM]	-13%[9.22 µM]
C=C(CO)C1Cc2c(ccc3c(=O)c4c(oc23)COc2cc(OC)c(OC)cc2-4)O1 (configuration not stated)	12%	1	/	-21%[1.9 µM]	/
Cc1cnc(=O)[nH]c1SCc1ccccc1F	/	/	-1%[0.46 µM]	/	/
CC(C)C[C@H](NC(=O)[C@H](CCCCN)NC(=O)[C@H](CCCNC(=N)N)NC(=O)[C@H](C)NC(=O)[C@H](CO)NC(=O)[C@H](CCCCN)NC(=O)[C@H](CCCNC(=N)N)NC(=O)[C@H](C)NC(=O)CNC(=O)[C@@H](NC(=O)[C@H](Cc1ccccc1)NC(=O)CNC(=O)CNC(=O)[C@@H](N)Cc1ccccc1)[C@@H](C)O)C(=O)N[C@@H](C)C(=O)N[C@@H](CC(N)=O)C(=O)N[C@@H](CCC(N)=O)C(=O)O	7%	/	/	/	/
O=[N+]([O-])c1ccc(O)c(-c2nc(-c3ccccc3)c(-c3cccs3)[nH]2)c1	6%	-18	-2%	-57%	7.9µM*
C=CCOC(=O)NC(CC(=Nc1ccc(OC)cc1)C(=O)OC)c1ccccc1 (configuration not stated)	7%	0	/	0%	/
N#CCCn1c(=O)c(-c2cccs2)nc2cnc(N3CCNCC3)nc21	-11%	/	/	?	/
O=C(NCCCc1nc2ccccc2[nH]1)c1ccc(F)cc1	-1%	7	-3%	0.35µM*	?
CN1/C(=C\P(=O)(N(C)C)N(C)C)C(C)(C)c2ccccc21	8%	4	0%	-3%[10 µM]	11µM*
Cc1ccc(/C(N)=N/OC(=O)Cc2cccc3ccccc23)cc1	-2%	0	25µM*	/	-3%
CCOC(=O)CN1C(=O)S/C(=C/c2ccc(N3CCCCC3)o2)C1=O	-4%	8	-2%	-17%	11%
COc1ccc(CNC(=O)c2cc3c(C)nc4ccccc4c3o2)c(OC)c1	-1%	1	14%	7%	4µM*
CCOc1ccccc1N1CCN(C(=O)CCCN2C(=O)c3cccc4cccc(c34)C2=O)CC1	-5%	2	-4%	-16%[10 µM]	20µM*
CCSc1ccc(C(=O)NCC(=O)O)cc1	7%	-13	-8%	26%[10 µM]	23%[9.22 µM]
COc1ccccc1CC(=O)Nc1ccc2c(c1)CCC2	-3%	4	6%	10%[10 µM]	1%
O=C(O)c1ccc2c(c1)C(=O)N([C@H](Cc1ccc(Cl)cc1)C(=O)O)C2=O	-1%	/	/	/	/
Cc1nc(C)c(C(=O)N/N=C/c2cc(Br)ccc2O)s1	-9%	-3	-7%	-50%[10 µM]	1.3µM*
COC(=O)C1C(=O)c2c([nH]c(C(=O)OC3CCCCCC3)c2C)CC1C (configuration not stated)	-7%	7	-3%	/	0.001µM*
Cc1ccc(NC(=O)Nc2ccccc2)cc1[N+](=O)[O-]	-1%	-5	-7%	-16%[10 µM]	4%
Nc1ncn([C@@H]2O[C@H](CO)[C@@H](O)[C@H]2O)c(=O)n1	-3%	3	/	-111%	13µM*
Cc1ccc2cccc(OC(=O)/C=C\c3ccccc3)c2n1	-6%	-2	4%	3.2µM*	10%[9.22 µM]
COc1ccccc1NS(=O)(=O)c1cccc(NC(=O)c2[nH]c(C)c(C(C)=O)c2C)c1	-1%	0	13µM*	8%[10 µM]	23%[9.22 µM]
O=C(Nc1ccc(Cl)cc1)/C(=C/c1ccc([N+](=O)[O-])cc1)c1nc2ccccc2s1	-2%	-5	-3%	-197%	7.1µM*
CCCCCCNc1nc(NCc2ccco2)nc(OCC)n1	-6%	-12	-10%	-59%	10µM*
CCCCCCCCCCCCCCCCCC(=O)NCC(COP(=O)([O-])OCC[N+](C)(C)C)OCC (configuration not stated)	10%	-24	/	/	/
C=CCCC(=O)Nc1nc(C)c(-c2csc(Nc3ccccc3OC)n2)s1	11%	-2	11%	-93%	18µM*
Cc1ccc(Cl)cc1NC1=C/C(=N\S(=O)(=O)c2cccs2)c2ccccc2C1=O	8%	-12	-8%	-96%[10 µM]	1.6µM*
